Sampled rows, rich in hits. Any-hit rate of the full collection: about 2.6%.
Anthrax LT inh = blocks cellular internalization of anthrax lethal toxin. Cells, anthrax lethal toxin internalization, FRET ratio (460/530). Potency, µM (highest dose often 40 µM), without a hit: at the top dose activity change, negative = inhibition, most hits filed as inhibitors. 70,000 tested, 0.67% active. AID 912; note: % is set by controls: 0 for no effect and ±100 for the full control effect; nearly all actives have a fitted effect of over 50% in size
AmpC nodet inh = blocks E. coli AmpC beta-lactamase in absence of detergent; 71,000 tested, 1.8% active; AmpC nitrocefin hydrolysis, absorbance 480 nm, no detergent; P00811; Potency, µM (doses to about 28.7 µM), inactives show at the top dose activity change, negative = inhibition; note: % of control where 0% means no effect
Target sequence (P00811 whole entry, looked up): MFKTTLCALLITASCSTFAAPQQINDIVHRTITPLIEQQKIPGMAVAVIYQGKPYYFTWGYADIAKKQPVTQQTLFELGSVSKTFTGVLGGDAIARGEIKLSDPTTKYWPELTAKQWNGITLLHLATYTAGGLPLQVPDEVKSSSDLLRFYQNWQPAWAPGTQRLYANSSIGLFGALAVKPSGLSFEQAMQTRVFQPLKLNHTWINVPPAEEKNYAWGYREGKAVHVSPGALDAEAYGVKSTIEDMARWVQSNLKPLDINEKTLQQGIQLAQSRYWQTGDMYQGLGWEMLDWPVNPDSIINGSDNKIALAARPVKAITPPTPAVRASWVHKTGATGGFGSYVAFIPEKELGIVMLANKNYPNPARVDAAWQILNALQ
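Enzyme, pH 7.0 phosphate. Compound titrations were pre-incubated with AmpC for 15 min at room temperature before nitrocefin (stock 800 uM) addition; product formation was recorded at 480 nm every 20 s for 4 min.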
SmPrx2 inh = inhibitors of Schistosoma mansoni peroxiredoxin 2 | 65,000 tested, 0.07% active | S. mansoni Prx2 activity coupled to TGR/GSH (TGR is thioredoxin glutathione reductase), NADPH fluorescence loss, qHTS | AID 448 | Potency, µM
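qHTS, coupled TGR/Prx2 format; 15 min compound preincubation at RT; reaction started with H2O2 (2.5 mM aliquot); kinetic NADPH fluorescence decrease, ex 365/em 450 nm.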
AmpC det inh = blocks E. coli AmpC beta-lactamase in presence of detergent | P00811 | purified AmpC, nitrocefin hydrolysis with detergent | Potency, µM (doses to about 28.7 µM), for the others: top-dose activity change, negative = inhibition | 71,000 tested, 0.09% active | AID 584; active = well fitted curve in the direction sought with a large enough effect; inconclusive = small, poorly fitted or top-dose-only effect; note: % is set by controls: 0 for no effect and ±100 for the full control effect
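E. coli AmpC (5.3 nM) in 20 mM phosphate pH 7.0 with 0.01% Triton X-100, preincubated 15 min RT with compound; nitrocefin (2 uL of 800 uM stock) hydrolysis followed by 480 nm absorbance every 20 s over 4 min.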
* marks the source's active call; other numbers are inactive results; ? = inconclusive; nt = not tested or not shown; ! = a repeat was not active; [ ] = dose if it differs, or a comment. Unless noted, calls come from the whole dose curve. Potency is the fitted concentration of half-maximal effect.

SMILES	Anthrax LT inh	AmpC nodet inh	SmPrx2 inh	AmpC det inh
Cc1cc(NC(=O)C2CC(c3ccc(F)cc3)=NO2)no1 (centres undefined)	-22.9%	3.98µM*[single pt active]	>57	10.8%
[O-][N+]1(CC[N+]2([O-])CCCCC2)CCCCC1	-20.9%[8 µM]	-5.3%[5.75 µM]	>57	-4.8%[5.75 µM]
COc1ccccc1-c1nnc(NC(=O)c2ccc(S(=O)(=O)N(C)Cc3ccccc3)cc2)o1	-0.7%	27.2%	>57	-2.3%
C[C@H](C[C@H](N)C(=O)O)C(=O)O	-6.6%	23.2%	>57	0.2%
CCOc1ccc(N(CC(=O)NC2CCCCC2)S(=O)(=O)c2c(C)noc2C)cc1	-3.1%	13.6%	>57	6.2%
CC(C)(C)c1ccc(/C=C/C(=O)Nc2ccc3c(c2)OCCO3)cc1	3.98µM*	nt	nt	nt
CCc1ccc(Cn2nnc(C(=O)Nc3cccc(C)c3)c2N)cc1	-9.3%	3.98µM*[single pt active]	>57	9.7%
COc1cccc(Cn2c(C3CC3)nc3ccc(NC(=O)c4ccco4)cc3c2=O)c1	12.6µM*	44.6%	>57	-5.3%
Cc1ccccc1-c1cc(Nc2ccc(F)cc2)ncn1	-4.5%	0.5%	>57	7.3%
COCC(=O)N1CCC2(CC1)CCN(c1ccncc1)CC2	-4.1%	-3.8%	>57	0.1%
O=[N+]([O-])c1ccc2c(c1)S(=O)c1ccccc1-2 (centres undefined)	2.9%[8 µM]	1.1%[5.75 µM]	>57	-6.0%[5.75 µM]
O=C(O)[C@H]1CCCN(CCC=C(c2ccccc2)c2ccccc2)C1	?	57.9%	>11.4	0.8%
COc1ccc(C(=O)Nc2cccc(C)c2)cc1S(=O)(=O)N1CCOCC1	14.7%	60.0%	>57	-2.0%
CN(C)c1ccc(-c2ccc3ncnc(-n4ccnc4)c3c2)cc1	7.94µM*	77.8%	>11.4	11.0%
CCn1c2ccccc2c2nnc(SCCCn3c(=O)[nH]c4ccccc43)nc21	7.94µM*	28.5%	nt	-2.4%
CC(C)C=O	nt	-2.7%	nt	11.8%
Cc1ccc(Cn2ccc(NC(=O)c3cc(-c4ccc(F)cc4)on3)n2)cc1	-5.8%	7.94µM*	>57	6.8%
C[C@@H]1NC(=O)[C@@H](C)COC(=O)[C@H](C)NC(=O)[C@@H](C)COC1=O	-8.4%[8 µM]	nt	nt	nt
O=C1CC(c2ccc(S(=O)(=O)NC3CC3)cc2)CN1 (centres undefined)	13.5%	3.98µM*[single pt active]	>57	14.5%
c1ccc(-c2cccc(N3CCC4(CCNCC4)CC3)c2)cc1	10µM*	112.9%	>57	-2.9%
Cc1cccc(N2CCN(C(=O)C3CCN(c4nnc(-n5cccc5)s4)CC3)CC2C)c1 (centres undefined)	7.94µM*	104.9%	>57	4.9%
COc1ccc(CNC(=O)c2nnn(Cc3ccc(OC)cc3)c2N)cc1	-8.3%	2.51µM*[single pt active]	>57	12.1%
CCC(Sc1nccn1C)C(=O)Nc1cccc2ccccc12 (centres undefined)	-4.4%	-2.9%	>57	-6.1%
Cc1ncc2c(c1O)COP(=O)(O)OC2	-9.5%	4.8%	>57	-0.7%
CN(C)C(=O)N1CCC(C(=O)NCc2ccccc2Cl)CC1	-7.3%	-14.0%	>57	-2.7%
SMILES	Anthrax LT inh	AmpC nodet inh	SmPrx2 inh	AmpC det inh
COc1ccc2c(c1)-c1nc(NC(=O)c3ccco3)sc1CC2	-22.9%	44.4%	>57	-3.5%
O=C1CCn2nc(-c3ccc(Cl)cc3)cc2N1	-13.1%	3.98µM*[single pt active]	>57	10.8%
O=C(Nc1c2c(nn1-c1ccc(F)cc1)CSC2)c1ccc(S(=O)(=O)N2CCOCC2)cc1	-5.7%	24.0%	>57	-1.3%
COC(=O)[C@@]1(Cc2ccc(OC)cc2)[C@H]2c3cc(C(=O)N(C)C)n(Cc4ccc(C(F)(F)F)nc4)c3C[C@H]2CN1C(=O)c1ccccc1	?	182.2%	>57	-2.9%
CCCN(CCC)CCCNC(=O)c1cc2cc3ccc(OC)cc3nc2o1	?	26.8%	>57	-0.9%
O=C(Nc1cnn(Cc2ccc(F)cc2)c1)c1cc(-c2cccs2)on1	-0.3%	12.6µM*[single pt active]	>57	-3.4%
CCN1CCCC1CNC(=O)c1cc2c(C)nc3ccccc3c2o1 (centres undefined)	?	-8.9%	>57	-2.1%
C[C@@]12CC[C@H]3[C@@H](CC=C4C[C@H](OS(=O)(=O)O)CC[C@]43C)[C@H]1CCC2=O	?	4.9%	>57	-1.0%
Oc1ccc(Cl)cc1Cc1cc(Cl)ccc1O	15.8µM*	?	nt	3.9%
O=[N+]([O-])/C=C/c1ccccc1	3.98µM*	-12.2%	nt	16.2%
CCOC(=O)C1CCCN(C(=O)c2ccc(CS(=O)(=O)c3ccc(C)cc3)o2)C1 (centres undefined)	-7.8%	2.51µM*[single pt active]	>57	10.8%
COc1cccc(Cn2nnc(C(=O)NCc3ccc(F)cc3)c2N)c1	-11.8%	3.98µM*[single pt active]	>57	12.9%
CC[N+](CC)(CC)CCOc1cccc(OCC[N+](CC)(CC)CC)c1OCC[N+](CC)(CC)CC	-4.0%[3.58 µM]	12.6µM*!	?	-5.1%[12.8 µM]
NS(=O)(=O)c1ccc(CCNC(=O)C2CCCN(S(=O)(=O)c3cccnc3)C2)cc1 (centres undefined)	-9.9%	3.98µM*[single pt active]	>57	12.6%
Cn1c(=O)c2cc(S(=O)(=O)NC(C(=O)Nc3cccnc3)c3ccccc3)ccc2n(C)c1=O (centres undefined)	-8.2%	3.98µM*[single pt active]	>57	10.6%
COC(=O)c1c(C)ccc2c(O)c3c(cc12)C(=O)c1c2c(cc(O)c1C3=O)[C@@]1(C)O[C@@](C)(O2)[C@@H](O)[C@H](N(C)C)[C@H]1O	10.2%[8 µM]	-1.4%[5.75 µM]	>57	4.8%[5.75 µM]
CC1(C)S[C@@H]2[C@H](NC(=O)[C@H](C(=O)O)c3ccsc3)C(=O)N2[C@H]1C(=O)O	0.1%[3.58 µM]	3.98µM*	>57	5.01µM*
CC(=O)Nc1nc(-c2cccs2)cs1	3.7%	-3.8%	>57	-5.2%
Cc1cc(C)nc(SCC(=O)Nc2ccc(S(=O)(=O)Nc3onc(C)c3C)cc2)n1	-4.5%	7.4%	>57	5.1%
CCC1CCCCN1S(=O)(=O)c1ccc(C(=O)Nc2nnc(-c3cccs3)o2)cc1 (centres undefined)	?	12.6µM*	>57	-7.7%
NCCC[C@@H](CC(=O)N[C@@H]1CCNC[C@H]1C(=O)N[C@H](CC(=O)N[C@@H](CCC(=O)O)CC(=O)O)Cc1ccccc1)NC(=O)C[C@H](CO)NC(=O)[C@@H]1CNCC[C@H]1N	3.9%	57.1%	>57	-1.1%
O=C(Nc1cccc(F)c1)N1CC[C@@]2(CCCN(C(=O)c3csnn3)C2)C1	-3.9%	1.0%	>57	0.0%
Cc1nc2ccc(S(=O)(=O)NC(C(=O)N3CCCC3)C(C)C)cc2s1 (centres undefined)	0.1%	3.98µM*[single pt active]	>57	10.3%
O=C1NC(=O)[C@]2(Cc3ccccc3N3CCN(c4ccccc4)CC32)C(=O)N1Cc1ccccc1 (some centres undefined)	nt	10µM*[single pt active]	>57	2.1%
O=C(c1cnccn1)N1CCC2(CCCN(c3ccccc3)C2)CC1	21.9%	68.7%	>57	-0.2%
Cc1cc(C(=O)CSc2nn(-c3ccccc3)c(=S)s2)c(C)n1Cc1ccco1	?	12.6µM*	>57	-0.8%
COc1ccc(S(=O)(=O)Cc2ccc(C(=O)N3CCOCC3)o2)cc1	2.4%	3.98µM*[single pt active]	>57	12.8%
Cc1[nH]nc2nc(SCC(=O)NCC3CCCO3)n(-c3ccc(Br)cc3)c(=N)c12 (centres undefined)	-17.8%	135.2%	>57	-2.0%
O=C(O)C[C@H]1OCC=C2C[N@@+]3([O-])CC[C@]45c6ccccc6N[C@@H]4[C@@H]1[C@H]2C[C@H]53	-2.4%[8 µM]	6.1%[5.75 µM]	>57	-2.1%[5.75 µM]

Bioassay records from PubChem.
